Reference: PubChem BioAssay (NCI)
The panel holds about 79,000 compounds, 15% with a hit somewhere; the sample as a whole holds those more often. Values without a mark were called inactive. Active and inactive are the calls of the source. Cut-off read from the data, not from the text of the source: active = growth inhibition above about 70%; inactive = the rest.

What was measured:
[1] = NCI Yeast Anticancer Drug Screen. Data for the rad50 strain (AID 155);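 note: 0% = growth of vehicle-only cultures of the same strain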; settings: S. cerevisiae rad50 strain growth inhibition; at 50.0 µM; active compounds read high
How it was run: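 Readout: growth inhibition relative to vehicle-treated cultures. Compound exposure was carried out in a genetically defined yeast strain deficient in DNA damage repair.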

[2] = NCI Yeast Anticancer Drug Screen. Data for the mec2-1 strain (AID 157); settings: S. cerevisiae mec2-1 strain, at 50.0 µM, active compounds read high
How it was run: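 Each compound was tested on mec2-1 yeast, a strain altered in DNA damage repair or cell cycle control. Growth inhibition is reported relative to vehicle.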

[3] = NCI Yeast Anticancer Drug Screen. Data for the sgs1 mgt1 strain (AID 161);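 note: 0% = growth of cultures given vehicle only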; settings: S. cerevisiae sgs1 mgt1 strain, at 50.0 µM, active compounds read high
How it was run: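 Mutant yeast exposed to compound; growth scored against vehicle-only wells.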

[4] = NCI Yeast Anticancer Drug Screen. Data for the cln2 rad14 strain (AID 165);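 note: 0% = growth equal to vehicle treated cultures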; settings: S. cerevisiae cln2 rad14 strain, at 50.0 µM, active compounds read high
How it was run: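 Test compounds were added to cln2 rad14 yeast cultures; inhibition of growth was then determined by comparison with vehicle treatment.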

[5] = NCI Yeast Anticancer Drug Screen. Data for the bub3 strain (AID 167); settings: S. cerevisiae bub3 mutant strain, at 50.0 µM, active compounds read high
How it was run: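 Readout: yeast growth inhibition, expressed relative to vehicle-only wells. The test organism is a mutant strain from a panel with lesions in DNA repair or checkpoint genes.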

[6] = NCI Yeast Anticancer Drug Screen. Data for the mlh1 rad18 strain (AID 175); settings: S. cerevisiae mlh1 rad18 strain growth inhibition; at 50.0 µM; active compounds read high
How it was run: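 Inhibition values reflect reduced growth of mutant yeast versus vehicle-treated controls following compound exposure; the mutations affect DNA damage repair.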

Row | Compound | growth inhibition [1] | growth inhibition [2] | growth inhibition [3] | growth inhibition [4] | growth inhibition [5] | growth inhibition [6]
1 | CCC(C)Sc1nc2ccc(NC(=O)/C=C/C(=O)O)cc2s1 (stereo unspecified) | 31.5% | 10% | 11.7% | 15.7% | 13.5% | 16.1%
2 | CCCC1=C(c2ccc(OC)cc2)Cc2cc(OC)ccc21 | -14.9% | -16.9% | -1.05% | -2.4% | 2.1% | 9%
3 | N#C/C(=C1\OC(N)=C(c2ccc(Cl)cc2)C1=O)c1ccc(Cl)cc1 | 2.9% | -8.45% | 6.8% | 18.4% | 2.15% | 9.2%
4 | O=NSC(c1ccccc1)(c1ccccc1)c1ccccc1 | 1.65% | -24.2% | 1.6% | -28.1% | -9.25% | 0%
5 | COc1ccc(NC(=O)N(C)C)cc1OC | 14.8% | -5.25% | -4.2% | -25.6% | 4.4% | 15.8%
6 | COc1cccc(C(=O)O)c1Cc1cccc2ccccc12 | 1.25% | -6.7% | 10.3% | 27.2% | -0.4% | 25.1%
7 | COc1ccc(C2C/C(=N/O)c3ccccc3O2)cc1 (stereo unspecified) | 16.6% | -7.85% | 5.85% | -93.6% | -7.75% | 10.1%
8 | CC1CCN(CCOC(=O)c2ccc(OC(C)C)cc2)C1 (stereo unspecified) | 8.1% | 12.6% | 24.4% | -10.5% | 11.2% | 12.1%
9 | Cc1ccc(C(=O)c2ccccc2C(=O)O)cc1C(=O)O | 8.9% | 11.1% | 1.15% | 2.7% | 10.2% | -7.05%
10 | O=c1c(SCc2ccc(Cl)cc2)c(N2CCCCC2)cnn1-c1ccccc1 | 20.5% | 19.4% | 10.8% | 34% | 9.3% | 15.1%
11 | O=C(Oc1ccc2ccccc2c1)c1ccccc1 | 28.4% | 4.4% | 28.4% | 21.9% | 2.7% | 10.1%
12 | Cc1ccc(S(=O)(=O)OCC(C)(C)CC#N)cc1 | 10.9% | 30.6% | 35.9% | 16.9% | 46.4% | 23.9%
13 | CCOC(CCl)(NC(C)=O)C(=O)OC (stereo unspecified) | -0.5% | -9.7% | -9.55% | -8.75% | 4.3% | -8.1%
14 | CN(C)C(=O)C1CCNCC1 | 2.5% | -2.1% | -4.15% | -9.5% | -11.3% | 3.45%
15 | COc1c(O)c(O)c2c(c1O)C(=O)c1cc(C)cc(O)c1C2=O | -16.3% | -27% | -22.7% | -8.45% | -30% | -19.4%
16 | Cc1cccc(C)c1-n1c(C)nc2[nH]cc(C)c2c1=N | 6.35% | -6.25% | 4.55% | 5.1% | 17.1% | 8.95%
17 | COc1ccc(-c2c3ccccc3c(-c3ccc(OCCCCCBr)cc3)c3ccccc23)cc1 | -10.4% | -10.7% | -10.6% | -30.1% | -22.5% | 1.4%
18 | CCOC(=O)/C=C\[C@H]1OC(C)(C)O[C@H]1[C@H](O)[C@H]1COC(C)(C)O1 | -22.3% | -14.1% | -15.4% | 38% | -11.8% | -9.6%
19 | COP(=O)(OC)C1c2cc(Cl)ccc2-c2c(Cl)cc(Cl)cc21 (stereo unspecified) | 88.8% (active) | 67.9% | 83.7% (active) | 49.5% | 32.6% | 68.8%
20 | FC(F)C(F)(F)N1c2ccccc2Sc2ccccc21 | 27.6% | -6.2% | 19.9% | 6.9% | 27.1% | 60.1%
21 | C=C(C)C1Cc2c(cc(OC)c3c(=O)c4cccc(O)c4oc23)O1 (stereo unspecified) | 43.1% | 15.4% | -1.95% | 25.4% | -20.2% | -21.4%

Row | Compound | growth inhibition [1] | growth inhibition [2] | growth inhibition [3] | growth inhibition [4] | growth inhibition [5] | growth inhibition [6]
22 | COc1cc2cc(OC)c3cc4c(cc3c2c(OC)c1OC)OCO4 | 12.2% | 11.1% | 19.2% | 7.3% | 6.6% | 5.65%
23 | CCCC(C)C(O)C(C)C (stereo unspecified) | 1.25% | -19.8% | -5.1% | 3.6% | 8.7% | -18.7%
24 | O=[N+]([O-])c1ccc(S(=O)c2ccc(Cl)cc2)c2c1no[n+]2[O-] (stereo unspecified) | 98.5% (active) | 99.4% (active) | 98.7% (active) | 32% | 76.1% (active) | 99.2% (active)
25 | CC(=O)Oc1ccc(C(C)(C)C)cc1 | 10.7% | -7.25% | 1.55% | -11.7% | -4.1% | 5.15%
26 | O=C(O)C1CC1(C(=O)O)C(=O)O (stereo unspecified) | 9.75% | 4.05% | -6.95% | 3.45% | -0.05% | -1.1%
27 | CC12CCC(O)CC1=CCC1C2CCC2(C)C1CCC21SCCS1 (stereo unspecified) | 2.35% | 9.7% | 20.2% | 14.4% | 13.8% | 13%
28 | COc1cc2c(SCCN(C)C)nc3ccccc3c2c2ccccc12 | 89.9% (active) | 92.3% (active) | 90.8% (active) | 87.8% (active) | 91.5% (active) | 89.1% (active)
29 | O=C1NC2(O)C(=O)c3ccccc3C2(O)N1 (stereo unspecified) | -8.65% | -10.2% | -27.9% | 5.8% | -17.3% | 0.55%
30 | CC(C)c1ccc(/C=C2/CCCCC2=O)cc1 | -2.55% | -15% | -10.5% | -68.8% | -16.4% | -24.9%
31 | CCCCNC[C@@H](O)[C@H](O)COS(C)(=O)=O | 0.4% | -11.7% | -8.65% | -24.1% | -13.7% | -7.05%
32 | O=C1N(c2cccc(F)c2)C(=O)N1c1cccc(F)c1 | 27.4% | 3.3% | -9.1% | 13.2% | -1.1% | 5.5%
33 | COc1cc2ccc3c[n+]4ccccc4cc3c2cc1OC | 9.25% | 14.2% | 19.9% | 19.4% | 20.2% | 14%
34 | CCCCC1=C(C)C/C(=N/Nc2ccc([N+](=O)[O-])cc2[N+](=O)[O-])C(C)C1CCCC (stereo unspecified) | 3.7% | 2.8% | -13.6% | 8.15% | 3.3% | 21.9%
35 | Cc1cc(C)cc(Cc2ccc3ccccc3c2)c1 | 2.9% | -3.65% | -1.15% | -12.3% | 9.45% | 8.45%
36 | CC1OC2(CC(OCc3ccccc3)C1OCc1ccccc1)OCCO2 (stereo unspecified) | -10.9% | -3.85% | -8.7% | -4.8% | 21.6% | -31.9%
37 | CCCCCCCCC1CC(=O)OC1=O (stereo unspecified) | 0.05% | 0.55% | -0.65% | 7.05% | -1.55% | -2.35%
38 | BrC=C1c2ccccc2-c2ccccc21 | 5.45% | -7.35% | 3.9% | 22.6% | 2.35% | 4.55%
39 | Cn1c([N+](=O)[O-])cnc1/C=C1\CCc2cc(OCCN3CCCC3)ccc2C1=O | 30.4% | 24.3% | 36.4% | 21.6% | -2% | 38.3%
40 | CCOc1ccc(/C=C2\N=C(c3ccc([N+](=O)[O-])cc3)OC2=O)cc1 | 11.2% | 19.8% | 3% | 3.45% | 15.6% | 8.15%
41 | CCS(=O)CCO (stereo unspecified) | -22.7% | -20.4% | -15.8% | -21.8% | 10.8% | -14.2%
